# Hit rate of the full screen: of about 16,000 compounds, about 2,600 (16%) were called active. Another 20% or so got no clear call; they are omitted. Calls follow the shape of the dose curve; as a rule, active = well fitted curve in the direction sought with a large enough effect; inconclusive = small, poorly fitted or top-dose-only effect, or effect the other way; inactive = no such curve, though single readings can be large or run the other way. A selection follows.
# Target: Cytochrome P450 2D6 (Homo sapiens) (UniProt P10635)
# Assay: Cytochrome panel assay with activity outcomes
# Conditions: recombinant CYP, pro-luciferin dealkylation, luminescence, p450-cyp2d6; series mostly up to 57.1 µM; activity, negative = inhibition: at the top concentration
# % is scaled to controls: 0 for no effect and ±100 for the full control effect.
# Cytochrome P450 2D6 (Homo sapiens), sequence (P10635 whole entry, looked up): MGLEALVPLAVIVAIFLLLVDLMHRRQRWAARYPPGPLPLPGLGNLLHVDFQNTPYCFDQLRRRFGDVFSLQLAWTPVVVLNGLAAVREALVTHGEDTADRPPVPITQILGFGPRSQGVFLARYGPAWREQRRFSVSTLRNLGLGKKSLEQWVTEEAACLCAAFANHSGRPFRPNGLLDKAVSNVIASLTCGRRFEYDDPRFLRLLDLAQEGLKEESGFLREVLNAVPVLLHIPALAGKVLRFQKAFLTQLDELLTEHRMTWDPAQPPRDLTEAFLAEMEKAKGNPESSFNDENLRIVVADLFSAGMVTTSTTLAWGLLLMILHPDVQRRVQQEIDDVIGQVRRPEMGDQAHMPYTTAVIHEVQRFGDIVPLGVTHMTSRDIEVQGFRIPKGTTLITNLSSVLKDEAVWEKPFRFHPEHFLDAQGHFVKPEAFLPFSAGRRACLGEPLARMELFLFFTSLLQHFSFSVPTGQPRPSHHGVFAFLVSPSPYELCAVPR
SMILES,"activity, negative = inhibition",AC50
CC(CCc1ccccc1)NS(=O)(=O)c1ccccc1 (centres undefined),-24% (inactive),–
COc1ccccc1CNc1ncncc1-c1ccccc1OC,–,10 µM (active)
COc1cc(-c2nnc(SCC3(c4ccccc4)OCCO3)o2)cc(OC)c1OC,-8.87% (inactive),–
Cc1cc2nc(CCN(C(=S)NCC(C)C)C3CCCC3)[nH]c2cc1C,–,1.12 µM (active)
CCOC(=O)c1c(NC(=O)c2ccc(S(=O)(=O)N3CCOCC3)cc2)sc2c1CCN(C)C2,-15.6% (inactive),–
COc1ccc(-c2coc3cc(OC)cc(O)c3c2=O)cc1,–,0.0355 µM (active)
CCOC(=O)c1c(NC(=O)Cn2cc([N+](=O)[O-])cn2)sc2c1CCC2,-8.46% (inactive),–
CCCOc1ccc(Cn2c(C)nc([N+](=O)[O-])c2SCC(O)COC)cc1[N+](=O)[O-] (centres undefined),–,12.6 µM (active)
CS(=O)(=O)N1CC(C(=O)NC2CC2)Oc2ccc(Cl)cc21 (centres undefined),-34.3% (inactive),–
Cc1noc(C)c1C(=O)N1CCC2(CCCN(C(=O)Nc3cccc(F)c3)C2)CC1,-6.3% (inactive),–
Cc1cccc(CNc2ncnc3ccc(-c4ccc5c(c4)OCO5)cc23)c1,–,0.501 µM (active)
COC(=O)c1nnn(Cc2ccccc2)c1N,-25.1% (inactive),–
CC(C)CCOc1ccc(NC(=O)C2OC3OC(C)(C)OC3C3OC(C)(C)OC23)cc1 (centres undefined),0.481% (inactive),–
Fc1ccc(-c2[nH]ncc2-c2nnnn2-c2ccccc2)c(F)c1,15.9% (inactive),–
Nc1cc(N)nc(SCC(=O)c2ccccc2)n1,23.2% (inactive),–
CCN(CC)C(=O)CSc1nnc(CNc2ccc(F)cc2)o1,16.3% (inactive),–
CC(=O)Nc1c(C)nn(-c2ccc(C)c(C)c2)c1C,-12.7% (inactive),–
CCNc1ncc2nc(-c3cn(C)c4ccccc34)c(=O)n(Cc3cccs3)c2n1,-17.1% (inactive),–
CCC/C=C(\CCC)C(NC(=O)c1ccc(-c2ccccc2)cc1)c1ccc(C(=O)OC)cc1 (centres undefined),2.92% (inactive),–
COc1ccc(CNc2ncncc2-c2ccc3c(c2)OCO3)c(OC)c1,–,0.794 µM (active)
O=C(c1cc(C(F)(F)F)cc(C(F)(F)F)c1)N1CCC[C@@]2(CCN(c3ccccc3)C2)C1,2.19% (inactive),–
CN(C)[C@H]1C(=O)C(C(=O)NCN2CCCC2)=C(O)[C@]2(O)C(=O)C3=C(O)c4c(O)cccc4[C@](C)(O)[C@H]3C[C@H]12,-10.6% [at 11.4 µM] (inactive),–
O=C(N/N=C/c1ccncc1)c1cc2c(ccc3ccccc32)o1,-14.2% (inactive),–
COc1ccc(/C=C/C(=O)NCc2cn(C)nc2C)cc1COc1ccc(Br)cc1,-13.3% (inactive),–
Cc1cccc(OCCCCCn2ccnc2)c1,–,0.1 µM (active)
Cc1cc(Oc2ccccc2)nc(-c2ccccc2)n1,-9.47% (inactive),–
COCCN1C(=O)C(=O)/C(=C(/O)c2cccc(OC)c2)C1c1ccco1 (centres undefined),0.167% (inactive),–
O=C(N/C(=C/c1ccc(Br)cc1)c1nc2ccccc2[nH]1)c1ccco1,–,12.6 µM (active)
COc1ccc(Cl)cc1N=Nc1ncc[nH]1,–,2.51 µM (active)
